Results reported in PubChem BioAssay (NCATS).
Records with an inconclusive call do not appear. Activity calls are given as the source filed them. Calls come from the whole dose curve; as a rule, active = well fitted curve in the direction sought with a large enough effect; inconclusive = small, poorly fitted or top-dose-only effect, or another doubt; inactive = no such curve, though single readings can be large; an effect the other way counts as inactive or inconclusive.

Experiments:
[1] = qHTS of pediatric cancer cell lines to identify multiple opportunities for drug repurposing: Primary screen for A673 cells (AID 1347092); note: nearly all actives have a fitted effect of over 45% in size
Procedure, shortened: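 Luminescence from CellTiter-Glo, taken after 15 min at room temperature, served as the proxy for metabolically active cells following 48 h treatment. Both potency and efficacy were taken from curves fitted to the titration data.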

[2] = qHTS of pediatric cancer cell lines to identify multiple opportunities for drug repurposing: Primary screen for SK-N-MC cells (AID 1347093); note: series mostly up to about 46 µM
Procedure, shortened: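 Metabolically active cells were quantified by ATP-dependent luminescence (CellTiter-Glo, 15 min at room temperature) following 48 h treatment. Cells had been plated at 500-1,000 per well and settled for 5 h beforehand.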

[3] = qHTS of pediatric cancer cell lines to identify multiple opportunities for drug repurposing: Primary screen for BT-37 cells (AID 1347094); note: series mostly up to about 57 µM
Procedure, shortened: (§1)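 Readout: CellTiter-Glo luminescence, 48 h treatment. Controls DMSO (neutral) and bortezomib 2.3 µM final (positive). Potency and efficacy taken from primary-screen concentration-response curves.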

[4] = qHTS of pediatric cancer cell lines to identify multiple opportunities for drug repurposing: Primary screen for NB-EBc1 cells (AID 1347095)
Procedure, shortened: as §1

[5] = qHTS of pediatric cancer cell lines to identify multiple opportunities for drug repurposing: Primary screen for SK-N-SH cells (AID 1347098); note: nearly all actives have a fitted effect of over 65% in size
Procedure, shortened: (§2)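 Cells (500-1,000/well) rested 5 h, then received compounds for 48 h; metabolically active cells were measured by CellTiter-Glo luminescence. Final concentrations spanned up to 46 µM (MIPE, 11-point) or 0.59 nM-46 µM (NPC, 8-point) in primary screens, 11-point in follow-ups.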

[6] = qHTS of pediatric cancer cell lines to identify multiple opportunities for drug repurposing: Primary screen for NB1643 cells (AID 1347099); note: nearly all actives have a fitted effect of over 50% in size
Procedure, shortened: as §1

[7] = qHTS of pediatric cancer cell lines to identify multiple opportunities for drug repurposing: Primary screen for LAN-5 cells (AID 1347100)
Procedure, shortened: (§3)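 Viability after 48 h compound treatment at 37C, 500-1,000 cells/well, read as ATP luminescence with CellTiter-Glo. Primary screens used 11-point (MIPE, 0.78 nM-46 µM) or 8-point (NPC, 0.59 nM-46 µM) final concentrations; follow-up screens used 11-point dilutions.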

[8] = qHTS of pediatric cancer cell lines to identify multiple opportunities for drug repurposing: Primary screen for BT-12 cells (AID 1347101); note: nearly all actives have a fitted effect of over 25% in size
Procedure, shortened: as §2

[9] = qHTS of pediatric cancer cell lines to identify multiple opportunities for drug repurposing: Primary screen for Rh18 cells (AID 1347102); note: nearly all actives have a fitted effect of over 65% in size
Procedure, shortened: as §3

[10] = qHTS of pediatric cancer cell lines to identify multiple opportunities for drug repurposing: Primary screen for OHS-50 cells (AID 1347103); note: nearly all actives have a fitted effect of over 40% in size
Procedure, shortened: as §2

[11] = qHTS of pediatric cancer cell lines to identify multiple opportunities for drug repurposing: Primary screen for RD cells (AID 1347104); note: nearly all actives have a fitted effect of over 55% in size
Procedure, shortened: as §1

[12] = qHTS of pediatric cancer cell lines to identify multiple opportunities for drug repurposing: Primary screen for Rh30 cells (AID 1347107); note: series mostly up to about 46 µM; nearly all actives have a fitted effect of over 75% in size
Procedure, shortened: as §3

[13] = qHTS of pediatric cancer cell lines to identify multiple opportunities for drug repurposing: Primary screen for Rh41 cells (AID 1347108);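 note: series mostly up to about 46 µM; luminescence drop marks cytotoxic hits; nearly all actives have a fitted effect of over 70% in size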
Procedure, shortened: as §1

[14] = qHTS of pediatric cancer cell lines to identify multiple opportunities for drug repurposing: Primary screen for Saos-2 cells (AID 1347097); note: nearly all actives have a fitted effect of over 40% in size
Procedure, shortened: as §1

[15] = qHTS of pediatric cancer cell lines to identify multiple opportunities for drug repurposing: Primary screen for MG 63 (6-TG R) cells (AID 1347105); note: nearly all actives have a fitted effect of over 50% in size
Procedure, shortened: as §1

[16] = qHTS of pediatric cancer cell lines to identify multiple opportunities for drug repurposing: Primary screen for control Hh wild type fibroblast cells (AID 1347106);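 note: series mostly up to about 46 µM; a drop in luminescence marks cytotoxicity and a rise apparent proliferation; nearly all actives have a fitted effect of over 55% in size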
Procedure, shortened: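 Cells (500-1,000/well) in growth media were settled 5 h at 37 degrees C, then given compounds for 48 h. Viability was read as CellTiter-Glo luminescence. Primary runs used MIPE at 11 points (0.78 nM-46 µM) and NPC at 8 points (0.59 nM-46 µM); follow-ups used 11 points.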

[17] = qHTS of pediatric cancer cell lines to identify multiple opportunities for drug repurposing: Primary screen for U-2 OS cells (AID 1347096); note: nearly all actives have a fitted effect of over 50% in size
Procedure, shortened: as §3

Measured: Potency

CC(C)(Oc1ccc(CCNC(=O)c2ccc(Cl)cc2)cc1)C(=O)O
inactive: [1] | [2] | [3] | [4] | [5] | [6] | [7] | [8] | [9] | [10] | [11] | [12] | [13]

CCN1CCC[C@H]1CNC(=O)c1c(O)c(Cl)cc(Cl)c1OC
inactive: [1] | [2] | [3] | [4] | [14] | [5] | [6] | [7] | [9] | [10] | [11] | [15] | [16] | [12] | [13]

NC(=O)N1c2ccccc2C=Cc2ccccc21
inactive: [1] | [2] | [3] | [4] | [14] | [5] | [6] | [7] | [9] | [10] | [11] | [15] | [16] | [12] | [13]

C[C@]12CCC(=O)C=C1CC[C@@H]1[C@@H]2CC[C@@]2(C)[C@H]1CC[C@]2(O)C(=O)CO
inactive: [1] | [2] | [3] | [17] | [14] | [5] | [6] | [7] | [8] | [9] | [11] | [15] | [16] | [12] | [13]

CCCNC(C)C(=O)Nc1ccccc1C (stereo not drawn)
inactive: [1] | [2] | [3] | [4] | [14] | [5] | [6] | [7] | [9] | [10] | [11] | [15] | [16] | [12] | [13]

C[N+](C)(C)CCOC(=O)CCC(=O)OCC[N+](C)(C)C
inactive: [1] | [2] | [3] | [4] | [14] | [5] | [6] | [7] | [8] | [9] | [10] | [11] | [15] | [12] | [13]

C[C@H](CS)C(=O)N1CCC[C@H]1C(=O)O
inactive: [1] | [2] | [3] | [17] | [14] | [5] | [6] | [7] | [9] | [10] | [11] | [15] | [16] | [12] | [13]

Brc1c(NC2=NCCN2)ccc2nccnc12
inactive: [1] | [2] | [3] | [17] | [14] | [5] | [6] | [7] | [8] | [9] | [10] | [11] | [15] | [12] | [13]
